Compound activity as filed in PubChem.
LMP1 NFkB inh – inhibitors of Epstein-Barr LMP1-induced NF-kappaB reporter. LMP1-induced NF-kappaB luciferase reporter cells, luminescence. inhibition, % at 12.5 µM. actives 0.69% (n = 350,000). AID 504558; in the data active means inhibition above about 41%; inconclusive means no clear call, values can overlap the other calls;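 further: 0% = neutral control wells and 100% = reference inhibitor control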
TWEAK-Fn14 inh – TWEAK-Fn14 signaling inhibition; actives 2% (n = 360,000); TWEAK-stimulated Fn14 reporter cells, luciferase luminescence, 8 h; inhibition, % at 10 µM; in the data active means inhibition above about 50%
EWS-Fli block – inhibitors of EWS/Fli oncoprotein transcriptional activity | A673 NR0B1-luciferase reporter, viability-normalised | AID 651661 | actives 0.67% (n = 350,000) | inhibition, % at 12.6 µM;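 active means mean inhibition of at least 50% after viability correction, with every replicate also passing that limit; inconclusive means mean reaches 50% but only one of two replicates passes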;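 further: firefly luciferase signal divided by Alamar Blue viability fluorescence both relative to DMSO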
LGR2 inh – blocks bursicon-induced cAMP signaling via Drosophila LGR2; HEK293 LGR2, CRE-luciferase, bursicon-stimulated, 4 h; inhibition, % at 9.99 µM; actives 0.35% (n = 380,000);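 active means drop in luminescence signal, shown as inhibition above about 50% in the replicate tests, limit read from the data, passing the limit was not always enough; inconclusive means probably only some replicates passing the limit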;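 further: agonist challenge used bursicon conditioned medium at about half maximal strength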
PAX8 reporter – inhibitors of PAX8 transcriptional activity in RMG-I cells. RMG-I TPO-luciferase reporter, SteadyGlo, 24 h. inhibition, % at 12.6 µM. actives 1.2% (n = 360,000). AID 652154;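 active means mean replicate inhibition at least 60% with every replicate also reaching 60%; inconclusive means only one of the two criteria is met; inactive means mean below 60% and not all replicates reaching 60%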;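 further: luciferase light reporting Pax8 driven TPO promoter activity; plate controls were median of neutral control wells for no effect and mitoxantrone controls for full effect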
TROY NFkB inh – TROY signaling inhibition | Q293 LMP1-TROYcd NF-kB luciferase reporter, 4 h | inhibition, % at 10 µM | actives 0.98% (n = 360,000) | AID 1347056;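 active means compounds whose plate-normalised and pattern-corrected inhibition of the luciferase reporter signal at the single screening dose is 50% or more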
* marks the source's active call; other numbers are inactive results; ? = inconclusive; / = no result given. In the library only some 3.2% were active in any assay of this set; here they are far more common.

SMILES | LMP1 NFkB inh | TWEAK-Fn14 inh | EWS-Fli block | LGR2 inh | PAX8 reporter | TROY NFkB inh
CN(C)C(=O)C[C@@H]1C[C@@H]2c3cc(NS(=O)(=O)c4ccccc4)ccc3O[C@@H]2[C@H](CO)O1 | / | / | -5 | -12 | / | /
COc1ccc(S(=O)(=O)N2CCN(CC(=O)Nc3cc(OC)cc(OC)c3)CC2)cc1 | 79* | -12 | / | 9 | / | 15
COc1ccc(-c2cnc3c(NC=O)cc(-c4ccc(F)cc4)cn23)cc1OC | / | 15 | 34 | -26 | 69* | 23
COc1ccc(Nc2nc3cc(C)ccc3cc2C#N)c(OC)c1 | 0 | -5 | 43 | 7 | -8 | -3
COc1ccc(Cl)cc1C(=O)O/N=C(\N)c1ccccn1 | -56 | -12 | -57 | -58 | -33 | -29
O=C(CC1CC1)Nc1ccc2c(c1)[C@@H]1C[C@@H](CC(=O)N3CCc4ccccc4C3)O[C@H](CO)[C@@H]1O2 | / | / | 0 | 14 | / | /
Cc1ccc(S(=O)(=O)Nc2ccc3c(c2)C(=O)N([C@H](C)CO)C[C@H](C)[C@@H](CN(C)Cc2ccncc2)O3)cc1 | / | / | -2 | -7 | -15 | /
COc1ccc([Si](C)(C)[C@@H]2[C@@H](CC(=O)N3Cc4ccccc4C[C@H]3CO)O[C@]3(C(=O)N(C)c4c(Br)cc(C)cc43)[C@H]2C)cc1 | / | / | -1 | / | 81* | /
CN(C)CC(=O)N1[C@@H]2c3ccc(-c4ccccc4)c(=O)n3C[C@@H]2[C@@H](CO)[C@@H]1C(=O)NC1CCC1 | / | / | 1 | 6 | / | /
O=C(O)c1ccc(-c2nc(-c3ccc(Cl)cc3Cl)cs2)cc1 | -38 | -49 | -20 | -75 | -149 | -25
C[C@@H]1CCCCO[C@H](CN(C)Cc2ccc3c(c2)OCO3)[C@@H](C)CN([C@@H](C)CO)C(=O)c2cc(NC(=O)Nc3cccc4ccccc34)ccc2O1 | / | / | 64* | -10 | 39 | /
CCS(=O)(=O)N1CC2(C1)[C@@H](c1ccccc1)[C@@H](CO)N2Cc1ccccn1 | / | / | -3 | 8 | -8 | /
CC(=NNc1cc(C)c2cc(C)ccc2n1)c1ccccn1 | / | / | 30 | -83 | 69* | /
CC(/C=C1\SC(=S)N(c2ccc(C(=O)O)cc2)C1=O)=C\c1ccccc1 | 4 | 58* | -7 | 13 | 3 | 45
CO[C@H](CN(C)S(=O)(=O)c1ccc(Cl)cc1)[C@H](C)CN([C@H](C)CO)S(=O)(=O)c1cccc(Cl)c1 | / | / | 1 | 7 | 3 | /
CCOc1ccc(-c2cnc3ccccc3n2)cc1 | ? | 94* | 77* | 90* | 32 | 63*
COc1ccc(S(=O)(=O)N(C)C[C@@H]2OCCCC[C@H](C)Oc3ccc(NC(=O)c4ccccc4)cc3C(=O)N([C@@H](C)CO)C[C@H]2C)cc1 | / | / | 8 | 18 | 10 | /
COc1ccc(Nc2nc(-c3cccs3)nc3ccccc23)cc1S(=O)(=O)N1CCOCC1 | 15 | 97* | 3 | 16 | 53 | 27
CCC(=O)N1CCN(c2ccccc2NC(=O)c2ccc([N+](=O)[O-])o2)CC1 | -3 | 24 | 12 | 14 | 33 | 9
C[C@@H]1CCCCO[C@H](CN(C)CC2CCCCC2)[C@@H](C)CN([C@H](C)CO)C(=O)c2cc(NC(=O)Nc3ccc(C(F)(F)F)cc3)ccc2O1 | / | / | -1 | 0 | -23 | /
N#Cc1ccc(-c2ccc(C3[C@H]4CNC[C@@H]3N4C(=O)NC3CCCCC3)cc2)cc1 (stereo partly drawn) | / | / | 5 | -27 | 73* | /
O=C(Nc1cc(S(=O)(=O)N2CCOCC2)ccc1N1CCOCC1)c1ccc([N+](=O)[O-])s1 | -8 | -13 | 25 | -5 | 4 | 4
CC(=O)NCCNC(=O)c1ccc(CSc2nc3ccccc3s2)cc1 | 28 | 85* | / | 67* | 28 | 69*
CO[C@H]1CN(C)C(=O)c2cc(NC(=O)c3cc(C)on3)ccc2OC[C@H](C)N(CC2CC2)C[C@@H]1C | / | / | -3 | -2 | -13 | /
CC(C)[C@H](NS(=O)(=O)c1ccccc1)C(=O)OCC(=O)N1N=C(c2ccc(Cl)cc2)CC1c1ccco1 (stereo partly drawn) | 11 | 56* | -4 | -6 | 10 | 39
SMILES | LMP1 NFkB inh | TWEAK-Fn14 inh | EWS-Fli block | LGR2 inh | PAX8 reporter | TROY NFkB inh
CCOC(=O)c1c(C)[nH]c(C(=O)N/N=C/c2cc([N+](=O)[O-])ccc2O)c1C | 17 | 77* | 5 | 3 | 14 | 77*
Oc1ccc(C=Nc2cccc3ccccc23)c(O)c1 | -9 | 53* | -13 | 7 | 22 | 53*
CCOc1ccccc1OCC(=O)Nc1cccc(S(=O)(=O)N2CCCCCC2)c1 | 0 | 2 | 4 | 7 | 8 | 2
Cc1ccc(O)c(N=Cc2cc(Cc3ccccc3)cc([N+](=O)[O-])c2O)c1 | -5 | 4 | 11 | -19 | 10 | 52*
O=C(Nc1ccccc1)N1CC(=O)N2[C@H](CO)[C@H](c3ccc(C#Cc4cccnc4)cc3)[C@H]2C1 | / | / | 2 | 27 | -17 | /
CCO[C@H]1OC(C(=O)NCc2nc3ccccc3[nH]2)=C[C@@H](C2CC2)[C@@H]1CCCO | 4 | 17 | 61* | -11 | 20 | 24
C[C@@H]1CCCCO[C@@H](CN(C)C(=O)c2ccccc2)[C@@H](C)CN([C@H](C)CO)C(=O)c2cc(NC(=O)Nc3ccc(F)cc3)ccc2O1 | / | / | 2 | 8 | -6 | /
c1ccc(-c2cn(-c3ccccc3)c3[n+]2CCS3)cc1 | 23 | -3 | 14 | 22 | 20 | 4
CCN(C(=O)COC(=O)c1c2c(nc3ccccc13)/C(=C/c1ccccc1)CC(C)C2)C1CCS(=O)(=O)C1 (stereo not drawn) | -27 | -2 | / | 18 | 67* | -5
COCCNC(=O)C[C@@H]1C[C@H]2c3cc(NC(=O)NC4CCCCC4)ccc3O[C@H]2[C@@H](CO)O1 | / | / | 1 | -4 | -10 | /
CCN=C1S/C(=C\c2cc(OCC)c(O)cc2Br)C(=O)N1CC | 54* | 23 | / | -26 | 7 | 29
COCC(=O)N1CC2(CCN(C(=O)CN3CCOCC3)CC2)c2c([nH]c3cc(OC)ccc23)[C@@H]1CO | / | / | 7 | -2 | / | /
COc1ccc(CCNc2oc(COc3ccccc3F)nc2C#N)cc1OC | 10 | 3 | / | / | / | 26
COc1ccc(OC)c(S(=O)(=O)Nc2cccc3ccccc23)c1 | / | 19 | 9 | / | 35 | -13
O=C(Nc1cccc(Cl)c1)N[C@@H]1CC[C@H](CCn2cc(Cc3ccccc3)nn2)O[C@@H]1CO | / | / | 1 | 28 | 15 | /
O=C(CCSc1nc(-c2ccco2)cc(C(F)(F)F)n1)NCC1CCCO1 (stereo not drawn) | 2 | -3 | / | / | / | /
Nc1c(S(=O)(=O)c2cccs2)c2nc3ccccc3nc2n1Cc1ccccc1 | -16 | 17 | / | / | / | 41
Cn1c(=O)c(C#N)c(-c2ccc(F)cc2)c2cc(C(=O)c3cc(Cl)cc(Cl)c3O)cnc21 | 4 | 57* | 23 | 9 | 21 | 67*
